The source holds several records for some structures; these can differ, active in one and inactive in another. The source made the active and inactive calls. The calls were made as follows: active = hit-call score of the fitted dose curve at least 0.9, where 1 is the maximum; inactive = score below 0.9.
Experiment: ATG_PBREM_CIS: Attagene CIS-FACTORIAL HepG2 Assay for human Phenobarbital-responsive Enhancer Module (PBREM) (AID 2282955)
Settings: HepG2 PBREM cis-reporter, Attagene multiplexed transcription; actives raise or lower the signal
Experimental: ATG_CIS is a cell-based, multiplexed-readout assay that uses HepG2, a human liver cell line, with measurements taken at 24 hours after chemical dosing in a 24-well plate.ATG_PBREM_CIS is one of 52 assay component(s) measured or calculated from the ATG_CIS assay. It is designed to make measurements of mRNA induction, a form of inducible reporter, as detected with fluorescence intensity signals by Reverse transcription polymerase chain reaction (RT-PCR) and Capillary electrophoresis technology.Data from the assay component ATG_PBREM_CIS was analyzed into 1 assay endpoint. This assay endpoint, ATG_PBREM_CIS, was analyzed with bidirectional fitting relative to DMSO as the negative control and baseline of activity. Using a type of inducible reporter, measures of mRNA for gain or loss-of-signal activity can be used to understand the reporter gene at the transcription factor-level as they relate to the gene NR1I3. Furthermore, this assay endpoint can be referred to as a primary readout, because this assay has produced multiple assay endpoints where this one serves a reporter gene function. To generalize the intended target to other relatable targets, this assay endpoint is annotated to the nuclear receptor intended target family, where the subfamily is non-steroidal.
Human liver HepG2 cells are transiently transfected with multiple reporter transcription units (MRTUs) in 6-well plates using FuGene 6 reagent (Roche; 3 ml FuGene/1 mg DNA). The MRTU constructs are regulated by a cis-regulating element (promoter). […] A major difference between the CIS and TRANS system is that in CIS activities of endogenous TFs are measured, whereas the TRANS assay evaluates changes in activities of exogenous, chimeric NR-Gal4 proteins. […] At the end of 24 hour incubation, total RNA was isolated using TriZol reagent (Invitrogen). The isolated RNA is then reverse-transcribed using oligo(dT) primer and Mo-MLV reverse transcriptase (Invitrogen) with DNAse I (Ambion) treatment for 30 min. The one-tenth of the produced cDNA was amplified by PCR using Taq DNA polymerase (Invitrogen) and two reporter sequence-specific primers. The PCR products were fluorescently labeled by primer extension with 6-arboxyfluorescein (6-FAM) 5'-labeled reporter sequence-specific primer (2 min at 95 C, 20 s at 68 C and 10 min at 72 C) and these products were digested with 5U of HpaI (New England Biolabs) for 2h at 37 C. The fragments were purified using Qiaquick PCR columns (Qiagen), analyzed on an ABI 3130xL genetic analyzer (Applied Biosystems) with peak positions identified by using a set of X-rhodamine (ROX)-labeled MapMarker1000 molecular weight standards (BioVentures). The raw capillary electrophoresis data was processed using Attagraph software (Attagene).

Structure (SMILES)	outcome	AC50
CO[Si](OC)(c1ccccc1)c1ccccc1	inactive	
C=CC/C=C/C/C=C/C/C=C/C	inactive	
CCc1c(Br)c(Br)c(Br)c(Br)c1Br		23.7 µM (active)
CCCCCCC(C)OC(=O)CCCCC(=O)OC(C)CCCCCC (stereo not given)	inactive	
C=C(C)C(=O)OCC(F)(F)C(F)(F)C(F)(F)F	inactive	
Nc1ccc(Oc2cccc(Oc3ccc(N)cc3)c2)cc1	inactive	
NC(=O)C(F)(F)C(F)(F)C(F)(F)C(F)(F)F	inactive	
O=C(CC(=O)C(F)(F)C(F)(F)F)C(F)(F)F	inactive	
OCCCC(F)(F)C(F)(F)C(F)(F)C(F)(F)C(F)(F)C(F)(F)C(F)(F)F	inactive	150 µM (active)
N=C(N)C(F)(F)C(F)(F)C(F)(F)C(F)(F)C(F)(F)C(F)(F)C(F)(F)F	inactive	
Nc1ccc([N+](=O)[O-])cc1O	inactive	
O=C(Cl)C(F)(F)C(F)(F)C(F)(F)C(F)(F)C(F)(F)C(F)(F)C(F)(F)C(F)(F)F	inactive	
CCCCCC=O	inactive	
FC(F)(F)C(F)(F)C(F)(F)C(F)(F)C(F)(F)CCI	inactive	
C=CC(=O)OCC(F)(F)C(F)(F)C(F)(F)C(F)(F)COC(=O)C=C	inactive	
FC(F)(F)C(F)(F)C(F)(F)C(F)(F)C(F)(F)C(F)(F)CC1CO1 (stereo not given)	inactive	
O=S(=O)(OCCOC(F)(F)F)C(F)(F)F	inactive	
O=C(O)C(F)(OC(F)(F)C(F)(OC(F)(F)C(F)(F)C(F)(F)F)C(F)(F)F)C(F)(F)F (stereo not given)	inactive	
CCCCNc1ccccc1	inactive	
C#C[C@]1(O)CC[C@H]2[C@@H]3CCc4cc(OC)ccc4[C@H]3CC[C@@]21C	inactive	

Structure (SMILES)	outcome	AC50
Oc1ccc(Nc2ccccc2)cc1	inactive	
CCN(Cc1cccc(S(=O)(=O)O)c1)c1ccc(C(=C2C=CC(=[N+](CC)Cc3cccc(S(=O)(=O)O)c3)C=C2)c2ccc(O)cc2S(=O)(=O)[O-])cc1	inactive	
Cc1cccc(N(C)C)c1	inactive	
CCCCCCCOC(=O)c1ccccc1C(=O)OCCCCCCC	inactive	
CC(C)(C)C(=O)CC(=O)C(F)(F)C(F)(F)C(F)(F)F	inactive	
O=C(O)C(F)(F)C(F)(F)C(F)(F)C(F)(F)C(F)(F)C(F)(F)C(F)(F)C(F)(F)C(F)(F)C(F)F	inactive	
OCC(F)(F)C(F)(F)C(F)(F)C(F)F	inactive	
O=C(O)C(F)(F)C(F)(F)F	inactive	
CCCCOCCOCCOC(=O)CCCCC(=O)OCCOCCOCCCC	inactive	
OCC(F)(F)C(F)(F)C(F)(F)C(F)(F)C(F)(F)C(F)(F)F		282 µM (active)
FC(F)(F)C(F)(F)C(F)(F)C(F)(F)C(F)(F)C(F)(F)C(F)(F)Br	inactive	
CCCCCCOC(=O)c1ccccc1O	inactive	
CC(=O)Nc1ccc(N=Nc2cc(C)ccc2O)cc1		49.4 µM (active)
CCC(=O)OCCc1ccccc1	inactive	
FC(F)(F)C(F)(F)C(F)(F)C(F)(F)C(F)(F)C(F)(F)C(F)(F)C(F)(F)F	inactive	
C(=C(c1ccccc1)c1ccccc1)c1ccccc1	inactive	
O=C(O)C(F)(F)C(F)(F)C(F)(F)C(F)(F)C(F)(F)C(F)(F)C(F)(F)C(F)(F)C(F)(F)C(F)(F)C(F)(F)C(F)(F)C(F)(F)F	inactive	
FC(F)(Br)C(F)(F)C(F)(F)C(F)(F)C(F)(F)C(F)(F)Br	inactive	
OCCCC(F)(F)C(F)(F)C(F)(F)F	inactive	

— PubChem BioAssay (EPA / NIEHS)
